Test results: PubChem BioAssay (NCI)
Compounds without any hit were thinned out: in the full panel of roughly 79,000, 15% have a hit. Active and inactive are the calls of the source. Rule as the data show it: active = growth inhibition above about 70%; inactive = the rest.

Experiments:
[1] = NCI Yeast Anticancer Drug Screen. Data for the rad50 strain (AID 155);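 also: 0% = growth of vehicle-only cultures of the same strain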; settings: S. cerevisiae rad50 strain growth inhibition; at 50.0 µM; active compounds read high
Outline: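 Cells are treated with compound, grown, and their growth is then scored against vehicle-only cultures of the same repair-deficient yeast strain.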

[2] = NCI Yeast Anticancer Drug Screen. Data for the mec2-1 strain (AID 157); settings: S. cerevisiae mec2-1 strain, at 50.0 µM, active compounds read high
Outline: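 Cells of the genetically defined mec2-1 yeast strain are incubated with test compound. Inhibition of growth is calculated against vehicle-treated controls.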

[3] = NCI Yeast Anticancer Drug Screen. Data for the sgs1 mgt1 strain (AID 161);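 also: 0% = growth of cultures given vehicle only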; settings: S. cerevisiae sgs1 mgt1 strain, at 50.0 µM, active compounds read high
Outline: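 Inhibition of yeast growth, normalised to vehicle-treated controls, is reported for a strain bearing genetic alterations in DNA damage repair.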

[4] = NCI Yeast Anticancer Drug Screen. Data for the cln2 rad14 strain (AID 165);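 also: 0% = growth equal to vehicle treated cultures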; settings: S. cerevisiae cln2 rad14 strain, at 50.0 µM, active compounds read high
Outline: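 The screen exposed genetically defined yeast (cln2 rad14) to test compounds and scored growth inhibition relative to vehicle-treated controls.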

[5] = NCI Yeast Anticancer Drug Screen. Data for the bub3 strain (AID 167); settings: S. cerevisiae bub3 mutant strain, at 50.0 µM, active compounds read high
Outline: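 Part of a panel of yeast mutants defective in DNA damage repair or cell cycle regulation. Each strain is grown with compound, and inhibition is calculated relative to solvent-treated cultures.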

[6] = NCI Yeast Anticancer Drug Screen. Data for the mlh1 rad18 strain (AID 175); settings: S. cerevisiae mlh1 rad18 strain growth inhibition; at 50.0 µM; active compounds read high
Outline: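 Compound-treated yeast growth, normalised to vehicle controls. Strain bears defined DNA repair mutations.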

Measured: growth inhibition

CSC(=S)N(C)c1nc(=[N+](C)C)ss1
inactive: [1] -12.8% | [2] -1.2% | [3] -9.8% | [4] -32.4% | [5] -2.25% | [6] 27.3%

O=C(Nc1cccc(Cl)c1Cl)C(Cl)(Cl)Cl
inactive: [1] 11.8% | [2] 20.9% | [3] 19.4% | [4] 6.35% | [5] 31.2% | [6] 28.8%

CC1CNCCN1c1ccc(Cl)cc1 (stereo unspecified)
inactive: [1] 13.6% | [2] -20.8% | [3] 11.2% | [4] 20.1% | [5] 22.8% | [6] 6.15%

COc1cc2c(cc1O)CNCC2c1ccc(O)c(C)c1 (stereo unspecified)
inactive: [1] -10.8% | [2] -14.6% | [3] 9.55% | [4] -13.8% | [5] -11.4% | [6] -4.7%

COc1ccc2c(c1OC(C)=O)C1=CC(=O)CCC13CCNC3C2 (stereo unspecified)
inactive: [1] 15.8% | [2] 6.7% | [3] -13.9% | [4] 27.2% | [5] -28.4% | [6] -24.3%

COc1oc(C2C/C(=C/C(C)=C/C(C)=C/C(C)=C/c3ccc([N+](=O)[O-])cc3)CO2)c(C)c(=O)c1C (stereo unspecified)
inactive: [1] 1.15% | [2] -4.75% | [3] -9.4% | [4] -6.85% | [5] -8.15% | [6] -33%

C=CCC1(C(=C)C)C(=O)NC(=O)NC1=O
inactive: [1] 6.05% | [2] 6.05% | [3] 1.4% | [4] 2.75% | [5] -13.8% | [6] -11.3%

CCCCOP(O)(=S)OCCCC.[Tb]
inactive: [1] -19% | [2] 14.6% | [3] -14.6% | [4] 29.1% | [5] -14.8% | [6] 17.9%

CCOP(=S)(OCC)Oc1ccc2c(c1)OC(=O)C1(Cl)C2(C)C2(Cl)C(=O)Oc3cc(OP(=S)(OCC)OCC)ccc3C12C (stereo unspecified)
inactive: [1] 10.2% | [2] 4.75% | [3] 3.45% | [4] 15.1% | [5] 2.05% | [6] 1.45%

CN(C)P1(=O)NCC(C(C)(C)C)CO1 (stereo unspecified)
inactive: [1] 26.4% | [2] -21.1% | [3] -5.3% | [4] 21.6% | [5] -0.1% | [6] -16.8%

NC1CC2NC3CCCCC3NC2CC1N (stereo unspecified)
inactive: [1] 14.8% | [2] 6.25% | [3] -0.6% | [4] 19.5% | [5] -22.4% | [6] 6.55%

O=C(C(F)(F)Cl)C(F)(F)Cl
inactive: [1] 13.8% | [2] -14.9% | [3] 6.85% | [4] 15.6% | [5] -15.2% | [6] 24.3%

O=P(Nc1ccccc1)(Oc1ccccc1)N(CCCl)CCCl (stereo unspecified)
inactive: [1] 29.4% | [2] -10% | [3] 1.2% | [4] 24.2% | [5] 7.7% | [6] 20.6%

CNC1=C(C)C(=O)C2=C(C1=O)C(COC(N)=O)C1(OC)C3NC3CN21 (stereo unspecified)
inactive: [1] 58.8% | [2] 53% | [3] 52% | [4] 60.6% | [5] 31.4%
active: [6] 83.8%

COC[n+]1cccc(C2CCC[N+]2(C)C)c1 (stereo unspecified)
inactive: [1] 6.35% | [2] 1.25% | [3] 6.8% | [4] 9.9% | [5] 1.8% | [6] 15.5%

CCCCOP(O)(=S)OCCCC.[Y]
inactive: [1] -20.9% | [2] 2.95% | [3] 4.2% | [4] 25.4% | [5] -8.6% | [6] -2.75%

OC1(c2ccccc2)N=C(c2ccccc2)c2ccccc2-n2cccc21 (stereo unspecified)
inactive: [1] 0.95% | [2] -24.8% | [3] -14.5% | [4] 0.75% | [5] -0.95% | [6] -1.3%

CN(C)CC#CCN(C)C
inactive: [1] 28.1% | [2] 5% | [3] -1% | [4] -10.8% | [5] 0.45% | [6] 7.2%

S=P1(c2ccccc2)C=C(N2CCCC2)CC1 (stereo unspecified)
inactive: [1] 20.4% | [2] 20.2% | [3] 16.6% | [4] 1.7% | [5] 11.7% | [6] 20.4%

Oc1c(Cl)cccc1Cl
inactive: [1] -22.4% | [2] -51.9% | [3] -63% | [4] -1.6% | [5] -55.1% | [6] 3.4%

O=C1NC(=S)NC(=O)C1=Cc1ccccc1O
inactive: [1] -2.15% | [2] -16.9% | [3] -12.3% | [4] -32.4% | [5] -1.45% | [6] -31.2%

COc1ccc2c3c1OC1C(OC)(OC)CC4(C=C2)CN(C)CCC314 (stereo unspecified)
inactive: [1] -31% | [2] -22.4% | [3] -20.4% | [4] -11.4% | [5] -23.9% | [6] -11.8%

C[P+]1(C)CCCCC1
inactive: [1] 7.15% | [2] 12.8% | [3] 0.35% | [4] -2.7% | [5] -8.85% | [6] -17.1%

NCc1c[nH]c2ccccc12
inactive: [1] -25.1% | [2] 4.8% | [3] -22.7% | [4] -12.8% | [5] -16.5% | [6] -9.7%

C/C=C/CC1(CC)C(=O)NC(=O)NC1=O
inactive: [1] 16.9% | [2] 10.9% | [3] 11.8% | [4] 16.6% | [5] 2% | [6] 8.1%

CC12CC/C(=C3/C=CC(=O)S3)C=C1CCC1C2CCC2(C)C(O)CCC12 (stereo unspecified)
inactive: [1] 23.9% | [2] -5.55% | [3] 4.95% | [4] 10.3% | [5] -19.6% | [6] 15.8%

CC(C)/C=C/C1(C(C)C)C(=O)NC(=O)NC1=O
inactive: [1] 19.5% | [2] 9.5% | [3] -4.85% | [4] 14.1% | [5] 3.9% | [6] 3.1%

[Cl][Pt][Cl].c1ccc([PH+](c2ccccc2)c2ccccc2)cc1.c1ccc([PH+](c2ccccc2)c2ccccc2)cc1
inactive: [1] -1.7% | [2] 4.75% | [3] -4.95% | [4] -6.6% | [5] -1.6% | [6] -16.9%

O=[N+]([O-])c1ccc(O)c(C=NCCN=Cc2cc([N+](=O)[O-])ccc2O)c1.[Zn+2]
inactive: [1] 15.4% | [2] 7% | [3] -6.05% | [4] -15.8% | [5] 1.1% | [6] 23.4%

C#CCOC(N)=O
inactive: [1] 1.05% | [2] -15.1% | [3] -7.65% | [4] -18.6% | [5] -14.8% | [6] -17.6%

O=[N+]([O-])C1(Cl)CCC(Cl)([N+](=O)[O-])CC1 (stereo unspecified)
inactive: [1] 5.85% | [2] -6.2% | [3] -2.1% | [4] -23.4% | [5] -14.6% | [6] -18.3%

CCCC(C)SP(=S)(SC(C)CCC)SC(C)CCC (stereo unspecified)
inactive: [1] 4.1% | [2] -11.3% | [3] -1.9% | [4] -43.3% | [5] 2.85% | [6] 19.6%

C[N+]1(C)C2CCC1CC(OC(=O)C(CO)c1ccccc1)C2 (stereo unspecified)
inactive: [1] 18.7% | [2] -21.6% | [3] -6% | [4] -28.4% | [5] -51.5% | [6] -5.95%

CSc1ccc([As](=O)(O)O)cc1
inactive: [1] 15.2% | [2] 4.45% | [3] 30.9% | [4] 24.3% | [5] -18.1% | [6] 46.5%

CCC1CN1P1(=O)OCC(C)(N)CO1 (stereo unspecified)
inactive: [1] -9.45% | [2] 0.7% | [3] -7.35% | [4] 42.6% | [5] -29.1% | [6] -10.6%

Cc1ccc(OP(=O)(Oc2ccc(C)cc2)Oc2ccc(C)cc2)cc1.Cc1ccc(OP(=O)(Oc2ccc(C)cc2)Oc2ccc(C)cc2)cc1.[Cl][Ni][Cl]
inactive: [1] 23.5% | [2] 35.8% | [3] 29.4% | [4] 4.2% | [5] 38.4% | [6] 59.3%
